Measured values taken from PubChem BioAssay.
Values without a mark were called inactive. For part of these data: Measured potencies and affinities stand elsewhere. Active and inactive are the calls of the source. Unless noted, the rule behind the calls is not given here.

Tests used:
[1] = antimalarial activity against Dd2 strain (AID 2302;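 active = growth inhibition above 50% at the single 2 µM test dose, taken to imply half-maximal potency below 2 µM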;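 note: 0% = DMSO untreated growth and 100% = chloroquine plus artemisinin killed control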); details: P. falciparum Dd2 in RBCs, LDH growth readout, 72 h; at 2 µM; hits give high values
[2] = human hepatoma cell viability loss – ATP luminescence, cytotoxicity control for P. falciparum antimalarial project, primary screen (AID 2303;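 active = inhibition above 50%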;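 note: 0% = DMSO wells and 100% = digitonin-killed cells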); details: HepG2 viability, 24-48 h, at 10 µM, hits give high values
[3] = biological target: L-lactate dehydrogenase (Plasmodium falciparum (isolate CDC / Honduras)) (UniProt Q27743); assay: PfLDH activity inhibition – cell lysate, 3D7 strain, counter-screen for P. falciparum growth inhibition project (AID 2304);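 note: 0% = vehicle and 100% = reference inhibitor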; details: P. falciparum 3D7 crude extract, LDH APAD/NBT absorbance; at 2 µM; hits give high values
[4] = inhibition of 3D7 malaria parasite growth – strain 3D7 (AID 2306);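 note: 0% = DMSO wells and 100% = chloroquine plus artemisinin control wells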; details: P. falciparum 3D7 erythrocytic growth, LDH absorbance, 72 h; at 2 µM; hits give high values
[5] = biological target: Calcium-dependent protein kinase 1 (Plasmodium falciparum (isolate 3D7)) (UniProt P62344); assay: PfCDPK1 kinase inhibitors, biochemical, TCAMS library (AID 1159585; cut-off not given, nearly all actives have IC50 up to about 0.98 µM;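 note: inhibitors leave more ATP so luminescence rises with inhibition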); details: recombinant PfCDPK1, Kinase-Glo ATP depletion luminescence
[6] = biological target: Plasmodium falciparum protein kinase 6 (PK6, PF3D7_1337100) (UniProt Q8IDW1); assay: PfPK6 kinase inhibitors, biochemical, TCAMS library (AID 1159586); details: recombinant PfPK6, Kinase-Glo ATP depletion luminescence
[7] = biological target: Protein kinase 7 (PK7), Plasmodium falciparum 3D7 (PF3D7_0213400) (UniProt Q7YTF7); assay: inhibition of Plasmodium PK7 catalytic activity – biochemical, TCAMS antimalarial set, Kinase-Glo luminescence (AID 1159587); details: recombinant PfPK7, Kinase-Glo ATP depletion luminescence
[8] = biological target: Calcium-dependent protein kinase 4 (Plasmodium falciparum (isolate 3D7)) (UniProt Q8IBS5); assay: PfCDPK4 kinase inhibitors, biochemical, TCAMS library (AID 1159588; cut-off not given, nearly all actives have IC50 up to about 0.91 µM); details: recombinant PfCDPK4, Kinase-Glo ATP depletion luminescence
Calcium-dependent protein kinase 4 (Plasmodium falciparum (isolate 3D7)), sequence (Q8IBS5 whole entry, looked up): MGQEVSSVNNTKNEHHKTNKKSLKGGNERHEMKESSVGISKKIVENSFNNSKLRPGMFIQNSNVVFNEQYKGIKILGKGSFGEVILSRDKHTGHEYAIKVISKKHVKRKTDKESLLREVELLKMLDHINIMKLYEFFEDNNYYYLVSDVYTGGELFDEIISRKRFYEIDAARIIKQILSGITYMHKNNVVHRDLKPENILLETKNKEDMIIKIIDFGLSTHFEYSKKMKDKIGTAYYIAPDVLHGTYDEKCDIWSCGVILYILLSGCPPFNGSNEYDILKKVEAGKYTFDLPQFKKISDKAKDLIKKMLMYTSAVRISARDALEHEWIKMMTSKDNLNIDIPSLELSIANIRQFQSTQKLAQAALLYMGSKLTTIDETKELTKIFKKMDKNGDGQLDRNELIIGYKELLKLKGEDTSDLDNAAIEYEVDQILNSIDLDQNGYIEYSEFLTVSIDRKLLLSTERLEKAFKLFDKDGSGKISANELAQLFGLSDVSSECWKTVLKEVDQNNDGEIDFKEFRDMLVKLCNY

Plasmodium falciparum protein kinase 6 (PK6, PF3D7_1337100), sequence (Q8IDW1 1-305): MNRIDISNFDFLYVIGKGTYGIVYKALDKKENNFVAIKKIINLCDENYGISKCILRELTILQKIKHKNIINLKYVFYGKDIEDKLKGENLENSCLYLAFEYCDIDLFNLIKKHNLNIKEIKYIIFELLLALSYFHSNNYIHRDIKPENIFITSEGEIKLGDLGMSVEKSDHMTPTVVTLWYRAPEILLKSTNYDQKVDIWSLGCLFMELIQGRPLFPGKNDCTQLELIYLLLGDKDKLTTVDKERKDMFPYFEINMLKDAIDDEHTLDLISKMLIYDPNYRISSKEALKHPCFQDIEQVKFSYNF
L-lactate dehydrogenase (Plasmodium falciparum (isolate CDC / Honduras)), sequence (Q27743 whole entry, looked up): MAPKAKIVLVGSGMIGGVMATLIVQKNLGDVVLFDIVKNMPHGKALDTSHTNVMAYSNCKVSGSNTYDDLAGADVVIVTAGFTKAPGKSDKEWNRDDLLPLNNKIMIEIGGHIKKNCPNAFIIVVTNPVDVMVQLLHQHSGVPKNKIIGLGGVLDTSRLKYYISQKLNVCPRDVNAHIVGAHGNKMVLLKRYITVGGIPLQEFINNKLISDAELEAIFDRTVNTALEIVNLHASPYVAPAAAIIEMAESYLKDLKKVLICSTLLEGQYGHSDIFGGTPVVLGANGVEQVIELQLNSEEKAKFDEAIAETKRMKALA
Protein kinase 7 (PK7), Plasmodium falciparum 3D7 (PF3D7_0213400), sequence (Q7YTF7 1-343): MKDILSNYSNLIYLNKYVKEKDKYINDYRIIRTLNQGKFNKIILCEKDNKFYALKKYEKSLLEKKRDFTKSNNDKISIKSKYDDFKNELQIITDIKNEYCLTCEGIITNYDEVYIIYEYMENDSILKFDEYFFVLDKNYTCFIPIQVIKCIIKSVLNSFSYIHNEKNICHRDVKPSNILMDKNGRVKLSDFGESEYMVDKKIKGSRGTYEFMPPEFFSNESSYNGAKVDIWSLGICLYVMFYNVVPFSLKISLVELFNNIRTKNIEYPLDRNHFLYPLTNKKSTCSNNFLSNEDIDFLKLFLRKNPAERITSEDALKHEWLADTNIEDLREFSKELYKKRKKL
Calcium-dependent protein kinase 1 (Plasmodium falciparum (isolate 3D7)), sequence (P62344 whole entry, looked up): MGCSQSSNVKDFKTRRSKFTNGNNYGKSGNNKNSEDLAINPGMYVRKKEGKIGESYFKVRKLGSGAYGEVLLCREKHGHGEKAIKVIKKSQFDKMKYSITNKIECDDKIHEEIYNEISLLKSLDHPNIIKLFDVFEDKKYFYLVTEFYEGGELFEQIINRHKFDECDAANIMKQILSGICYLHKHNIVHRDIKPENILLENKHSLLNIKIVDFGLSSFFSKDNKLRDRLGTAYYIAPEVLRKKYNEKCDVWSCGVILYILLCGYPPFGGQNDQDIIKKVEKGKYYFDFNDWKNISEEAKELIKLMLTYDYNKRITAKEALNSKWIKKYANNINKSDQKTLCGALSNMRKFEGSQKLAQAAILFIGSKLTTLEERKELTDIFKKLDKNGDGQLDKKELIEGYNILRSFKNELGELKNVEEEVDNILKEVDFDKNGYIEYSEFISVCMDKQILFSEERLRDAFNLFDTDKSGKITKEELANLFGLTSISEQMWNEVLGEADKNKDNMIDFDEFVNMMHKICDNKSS

| Compound | growth inhibition [1] | inhibition [2] | inhibition [3] [%] | growth inhibition [4] | outcome [5] | outcome [6] | outcome [7] | outcome [8] |
| --- | --- | --- | --- | --- | --- | --- | --- | --- |
| O=S(=O)(c1csc2ccccc12)N(CCC(O)(C(F)(F)F)C(F)(F)F)Cc1cccc(O)c1 | 100% (active) | -11% | 7 | 101% (active) | inactive | inactive | inactive | inactive |
| Cc1cc2[nH]c(-c3ccc(C(=O)NCCCN4CCN(c5cccc(Cl)c5)CC4)cc3F)nc2cc1Cl | 79% (active) | -2% | 5 | 99% (active) | inactive | inactive | inactive | inactive |
| CN1CCN(CC(=O)Nc2cccc(-c3cccc(-c4nc5ccccc5[nH]4)c3)c2)CC1 | 27% | 11% | 3 | 90% (active) | inactive | inactive | inactive | inactive |
| C=CCOc1ccc(C2C(C(=O)OC)=C(C)NC3=C2C(=O)c2ccccc23)cc1OC (configuration not stated) | 65% (active) | -4% | -8 | 82% (active) | inactive | inactive | inactive | inactive |
| Cc1ccc2nc(C)n(C3CCN(C(=O)C4(c5ccccc5)CC4)CC3)c2c1 | 83% (active) | 8% | 7 | 100% (active) | inactive | inactive | inactive | inactive |
| FC(F)(F)c1ccc2nccc(NN=Cc3cccnc3)c2c1 | 40% | -9% | -8 | 101% (active) | inactive | inactive | inactive | inactive |
| CC(=O)Nc1nc(C(=O)Nc2ccc(-c3cccc(-c4nc5c(C)cccc5[nH]4)c3)cc2)cs1 | 73% (active) | 100% (active) | -4 | 101% (active) | inactive | inactive | inactive | inactive |
| Cc1onc(-c2ccccc2)c1-c1nc(NC2CCCC(C)C2)no1 (configuration not stated) | 46% | 22% | -3 | 101% (active) | inactive | inactive | inactive | inactive |
| Cc1cc(NN=Cc2ccccn2)c2cc(F)ccc2n1 | 96% (active) | 9% | 5 | 100% (active) | inactive | inactive | inactive | inactive |
| COc1ccc(CNC2Cc3ccccc3C2)cc1-c1ccc(S(=O)(=O)NCCc2ccccn2)s1 | 22% | 11% | 0 | 92% (active) | inactive | inactive | inactive | inactive |
| CCc1ccc(C2CCN(CCCCNC(=O)c3ccc(NC(=O)c4ccc(Cl)cc4)cc3)CC2)cc1 | 63% (active) | 15% | -3 | 100% (active) | inactive | inactive | inactive | inactive |
| N#Cc1ccc2c(c1)CCN(CCC1CCC(NC(=O)/C=C/c3ccc(F)c4ccccc34)CC1)CC2 (configuration not stated) | 19% | 29% | -2 | 95% (active) | inactive | inactive | inactive | inactive |
| CC(C)Cn1c(Sc2ccc(C#N)c([N+](=O)[O-])c2)nnc1-c1ccccc1 | 12% | 17% | 2 | 83% (active) | inactive | inactive | inactive | inactive |
| Cc1c(OC(C)C)nc2ccccc2c1C(=O)N[C@H](c1cccc(F)c1)C1CC1 | 34% | 6% | 3 | 83% (active) | inactive | inactive | inactive | inactive |
| CNC(=O)c1cc(Nc2nnc(-c3ccc(C)c(S(=O)(=O)NC4CCCCC4)c3)c3ccccc23)ccc1OC | 61% (active) | -10% | 5 | 87% (active) | inactive | inactive | inactive | inactive |
| N#Cc1ccc(-c2ccc(C(=O)NCCCCN3CCC(c4ccc5c(c4OCC(N)=O)CCCC5)CC3)nc2)cc1 | 97% (active) | 21% | -4 | 100% (active) | inactive | inactive | inactive | inactive |
| N#Cc1cc(C(=O)c2cc(Cl)ccc2O)cn(-c2cc(Cl)cc(Cl)c2)c1=O | 32% | 34% | -8 | 93% (active) | inactive | inactive | inactive | inactive |
| O=C(Nc1ccon1)c1cc(-c2cccnc2)nc2ccc(Cl)cc12 | 76% (active) | -4% | 6 | 98% (active) | inactive | inactive | inactive | inactive |
| CN1CCN(c2ccnc3ccc(NC(=O)Nc4ccc5ccccc5c4)cc23)CC1 | 99% (active) | 2% | -1 | 101% (active) | inactive | inactive | inactive | inactive |
| O=C(/C=C/c1ccc(Cl)c(Cl)c1)NCCCCCN1CCN(C(=O)Nc2ccc(Cl)c(C(F)(F)F)c2)CC1 | -3% | 22% | 3 | 100% (active) | inactive | inactive | inactive | inactive |

| Compound | growth inhibition [1] | inhibition [2] | inhibition [3] [%] | growth inhibition [4] | outcome [5] | outcome [6] | outcome [7] | outcome [8] |
| --- | --- | --- | --- | --- | --- | --- | --- | --- |
| CCN(CC)CCNc1c2ccc(Cl)cc2nc2ccc(OC)nc12 | 99% (active) | 20% | 2 | 100% (active) | inactive | inactive | inactive | inactive |
| FC(F)(F)c1ccc2nc(-c3ccc(-c4ccc(CNCCc5ccncc5)cc4)cc3)[nH]c2c1 | 100% (active) | 26% | 6 | 100% (active) | inactive | inactive | inactive | inactive |
| CC(C)Sc1nncc(-c2cnnc(SC(C)C)n2)n1 | 100% (active) | -1% | 2 | 101% (active) | inactive | inactive | inactive | inactive |
| Nc1cc(-c2ccc3c(N)nccc3c2)ccc1Cl | 4% | 1% | -2 | 91% (active) | inactive | inactive | inactive | inactive |
| Cc1cc(N[C@@H](CC(C)C)C(=O)NCc2cccs2)nc(NCCc2ccc(F)cc2)n1 | 59% (active) | 20% | -2 | 100% (active) | inactive | inactive | inactive | inactive |
| COc1cc(NC(=O)N2CCOC(CCN3CCC(c4ccccc4)CC3)(c3ccc(Cl)c(Cl)c3)C2)cc(OC)c1OC (configuration not stated) | 73% (active) | 15% | -2 | 93% (active) | inactive | inactive | inactive | inactive |
| CCCCCCCNCc1c(O)ccc2c(CNCCCCCCC)c(O)ccc12 | 99% (active) | 29% | -3 | 100% (active) | inactive | inactive | inactive | inactive |
| Oc1c(Cl)cc(-c2ccccc2)cc1CNC1CCCCC1 | 95% (active) | 5% | -5 | 97% (active) | inactive | inactive | inactive | inactive |
| C[C@H]1CN(Cc2cccc(-c3cc(CNC(=O)c4cccc(C(=O)c5ccc(Cl)c(Cl)c5)c4)ccc3F)c2)CCN1 | 42% | 40% | 2 | 85% (active) | inactive | inactive | inactive | inactive |
| CCOC(=O)C1=C(C)N=c2sc(=Cc3cc(Cl)ccc3O)c(=O)n2C1c1cc(OC)c(OC)cc1Br (configuration not stated) | 76% (active) | 6% | -2 | 97% (active) | inactive | inactive | inactive | inactive |
| Cc1ccc(Nc2nc(C)cc(N3CCN(CCc4ccccc4)CC3)n2)cc1 | 6% | 6% | -9 | 93% (active) | inactive | inactive | inactive | inactive |
| O=C(NC1CCN(Cc2ccc(F)cc2)CC1)c1ccc(-c2cccc(C(F)(F)F)c2)s1 | 11% | 88% (active) | 4 | 83% (active) | inactive | inactive | inactive | inactive |
| c1ccc2c(Nc3ccc(OCCOCCOc4ccc(Nc5c6ccccc6nc6ccccc56)cc4)cc3)c3ccccc3nc2c1 | 97% (active) | 38% | 7 | 101% (active) | inactive | inactive | inactive | inactive |
| O=C(Nc1ccc2c(c1)CCN2C1CCN(Cc2ccc(C(F)(F)F)cc2F)C1)c1ccco1 (configuration not stated) | 94% (active) | 9% | 1 | 91% (active) | inactive | inactive | inactive | inactive |
| CN1CCN(Cc2ccc(-c3ccc4c(Nc5ccc(Oc6ccccn6)cc5)ccnc4c3)o2)CC1 | 99% (active) | 13% | -3 | 101% (active) | inactive | inactive | inactive | inactive |
| N#Cc1ccc(CN2CCC(Oc3ccc(NC(=O)c4ccco4)cc3Cl)CC2)cc1 | 96% (active) | 7% | 6 | 95% (active) | inactive | inactive | inactive | inactive |
| CCc1cn(CCS(C)(=O)=O)c2ccc(C(=O)N[C@@H](Cc3ccccc3)[C@H](O)CNC(C)(C)CCCC(C)C)cc12 | 96% (active) | 16% | -7 | 87% (active) | inactive | inactive | inactive | inactive |
| CCc1c(C)nc(-n2nc(C)cc2NC(=O)C2c3ccccc3Oc3ccccc32)[nH]c1=O | 80% (active) | 37% | 1 | 89% (active) | inactive | inactive | inactive | inactive |
| CCN(CCS(C)(=O)=O)Cc1ccc(-c2ccc3ncnc(Nc4ccc(OCc5cccc(F)c5)c(Cl)c4)c3c2)o1 | 63% (active) | 5% | -7 | 101% (active) | inactive | inactive | inactive | inactive |
